Test results taken from PubChem BioAssay (NCI).
“And” between values parts separate entries of the source, which are not always exact repeats. Equal entries are not always repeated. Compounds without any hit were thinned out: in the full panel of roughly 83,000, 20% have a hit.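 For each line, cells grew in 96-well plates with the test compound present at a single concentration for 48 hours.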 A number with no mark means an inactive call. The source made the active and inactive calls. How the source made its calls: active means growth percent below 10; inactive means the rest.

tested on: DU-145 prostate; assay: NCI-60 one-dose screen, 48 h (100 = growth as untreated, 0 = no growth, -100 = all killed); conditions: 10 µM unless noted

SMILES	growth
Cc1ccc2c(n1)C(=O)C(Cl)=C(Nc1ccc(C#N)cc1)C2=O	112%
CC(C)(O)c1cncc(-c2ccc3ncc(C#N)c(N4CCc5cc(F)c(Cl)cc54)c3c2)c1	11.7%
O=c1c2ccccc2cc2n1CCN=C2c1ccccc1	102%
O=C(CN1CCN(c2cc(=O)[nH]c3ccc(F)cc23)CC1)N(c1ccccc1)c1ccccc1	107%
CCc1cc(OC(=O)N2CCC(N3CCCCC3)CC2)ccc1Nc1cc(-c2ccc(-n3cccn3)cc2)[nH]n1	-26.3% (active)
CCCC/C(=C\c1ccc(O)c(O)c1)C(=O)NC(Cc1ccccc1)C(=O)C(=O)NCCc1ccc(OC)cc1 (stereo not drawn)	104%
CN(C)c1ccc(-c2cc(-c3c[nH]c4ccccc34)nc(N)c2C#N)cc1	49.2%
COc1cc(C(=O)c2cc(C(C)=O)c3ccc(C)cn23)cc(OC)c1OC	66.9%
CCOC(=O)c1ccccc1NC1=C(Cl)C(=O)c2nc(C)ccc2C1=O	112%
CN(C)S(=O)(=O)c1ccc(-c2nc(C(Cl)Cl)nc3cc(-c4ccccc4)nn23)cc1	79.2%
CN1CCN(c2ccc(Nc3nc(NCCCNS(=O)(=O)c4ccc(Cl)cc4)c4sccc4n3)cc2)CC1	30.8%
O=C1[C@@H]2Cc3c([nH]c4ccccc34)[C@H](c3ccc(Cl)cc3)N2C(=O)CN1C1CCN(Cc2ccccc2)CC1	56.1%
CN1CCN(CCNc2nc(-c3cccc(NS(=O)(=O)c4cccc5c(N(C)C)cccc45)c3)cs2)CC1	81.8%
C#C[C@]1(O)CC[C@H]2[C@@H]3CC=C4c5sc(Nc6ncccc6C)nc5CC[C@]4(C)[C@H]3CC[C@@]21C	36.8%
CC(=O)N(O)CCCCCNC(=O)CCC(=O)N(O)CCCCCNC(=O)CCC(=O)N(O)CCCCCN(CCCCCCCCCC[P+](c1ccccc1)(c1ccccc1)c1ccccc1)CCCCCCCCCC[P+](c1ccccc1)(c1ccccc1)c1ccccc1	14.9%
O=C1Nc2ccccc2/C1=N\c1nnc(-c2ccccc2)o1	107%
CCCCCCCCCC(=O)NC(C)(C)C(=O)N1CCC[C@H]1C(=O)N[C@@H](CC(C)C)C(=O)N[C@@](C)(CC)C(=O)N[C@@H](CCC(N)=O)C(=O)N[C@H](CCC(N)=O)C(=O)NC(C)(C)C(=O)NC(C)(C)C(=O)N[C@@H](CCC(N)=O)C(=O)N[C@H](CC(C)C)C(=O)N[C@H](CO)CC(C)C	-97.6% (active) and -52.1% (active)

SMILES	growth
Fc1cccc(Cl)c1/C=N/Nc1nc(N/N=C/c2c(F)cccc2Cl)nc(N2CCCCC2)n1	61%
Cc1ccc(/C(N)=N/C(N)=N/c2nc3ccccc3s2)cc1	96.5%
CCc1cc2c(cc1Cl)nc1c(=O)[nH]c(=O)nc-1n2CCOCC(C)(C)C	94.5%
Cc1csc(/N=C(N)/N=C(\N)c2cccc(Br)c2)n1	105%
Brc1cccc(-c2cc(-c3cnc4c(c3)OCCO4)n[nH]2)c1	70.4%
CN(C)CC(=O)Nc1nc(-c2cccc(NS(=O)(=O)c3cccc4c(N(C)C)cccc34)c2)cs1	103%
O=C(/C=C/c1cc(Cl)ccc1Cl)Nc1ncc(Cc2ccc(Cl)cc2)s1	14.8%
Nc1ncc(-c2ccc3ncnc(NCc4ccccc4)c3c2)cn1	23.7%
Cc1ccc(-c2cc3nc(C(Cl)Cl)nc(-c4ccc(S(=O)(=O)N(C)C)cc4)n3n2)cc1	85.3%
CCN(CC)CCOc1ccc(C(=C(c2ccccc2)C2CCCC2)c2ccc(OCCN(CC)CC)cc2)cc1	38.3%
COC(=O)c1cccc(NC2=C(Cl)C(=O)c3nc(C)ccc3C2=O)c1	105%
COc1cc(/C=N\NC(=O)c2ccc3nc(-c4ccc(Br)cc4)[nH]c3c2)cc(OC)c1OC	65.6%
NC1=NC2(CCCC2)N(c2ccc(S(=O)(=O)Nc3nccs3)cc2)C(N)=N1	111%
N#C/C(=N\Nc1ccc(F)cc1)C(=O)Nc1cc(-c2ccccc2)nn1-c1ccccc1	22.9%
Cc1ccc(S(=O)(=O)c2nc(-c3ccc(F)cc3)oc2S(C)(=O)=O)cc1	77%
CC(O)c1cccc(/C(N)=N/C(N)=N/c2nc3ccccc3s2)c1 (stereo not drawn)	96.8%
